Source: PubChem BioAssay (NCATS)
Several values for one entry are separate records, joined by “and”; a condition that tells them apart may be missing. Equal entries are not always repeated. Unmarked numbers belong to inactive results. Inconclusive results are not listed. Activity calls are given as the source filed them. Calls follow the shape of the dose curve; as a rule, active = well fitted curve in the direction sought with a large enough effect; inconclusive = small, poorly fitted or top-dose-only effect, or another doubt; inactive = no such curve, though single readings can be large; an effect the other way counts as inactive or inconclusive.

Legend:
[1] = target: Cytochrome P450 3A4 (Homo sapiens) (UniProt P08684); test: qHTS Assay for Inhibitors and Substrates of Cytochrome P450 3A4 (AID 884); also: potency is read from the fitted curve at half-maximal effect; nearly all actives have a fitted effect of over 50% in size
Method in brief: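 Luminescent readout of luciferin produced by CYP3A4 (20 nM) dealkylation of Luciferin-PPXE, 25 uM (its KM). NADPH-driven reaction ran 60 min at RT after 10 min compound preincubation; data scaled to 57 uM ketoconazole as 100% inhibition.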

[2] = target: Cytochrome P450 3A4 (Homo sapiens) (UniProt P08684); test: qHTS Assay for Activators of Cytochrome P450 3A4 (AID 885); also: nearly all actives have a fitted effect of over 65% in size
Method in brief: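 CYP3A4 activity: Luciferin-PPXE O-dealkylation, 25uM substrate, 200mM KPO4, RT throughout. Read-out is luciferase luminescence; higher values reflect activation.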

[3] = target: Cytochrome P450 2D6 (Homo sapiens) (UniProt P10635); test: qHTS Assay for Inhibitors and Substrates of Cytochrome P450 2D6 (AID 891); also: nearly all actives have a fitted effect of over 60% in size; also: potency is read from the fitted curve at half-maximal effect
Method in brief: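 Luminescent read-out of luciferin formed by 5 nM human CYP2D6 demethylating 30 uM Luciferin-ME EGE (Km level) over 60 min at room temperature after NADPH regeneration addition. Data normalized to full inhibition by 1.43 uM quinidine.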

[4] = target: Cytochrome P450 2C19 (Homo sapiens) (UniProt P33261); test: qHTS Assay for Inhibitors and Substrates of Cytochrome P450 2C19 (AID 899); also: nearly all actives have a fitted effect of over 60% in size; also: potency is read from the fitted curve at half-maximal effect
Method in brief: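 Human CYP2C19 (5nM) with Luciferin-H EGE at 10uM (its KM) in 50mM KPO4 was preincubated with compound for 10 min at 37C. NADPH regeneration started a 60 min 37C reaction. Luciferin was read by luminescence, normalized to 57uM ketoconazole.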

Chain of Cytochrome P450 2D6 (Homo sapiens) (P10635 whole entry, looked up): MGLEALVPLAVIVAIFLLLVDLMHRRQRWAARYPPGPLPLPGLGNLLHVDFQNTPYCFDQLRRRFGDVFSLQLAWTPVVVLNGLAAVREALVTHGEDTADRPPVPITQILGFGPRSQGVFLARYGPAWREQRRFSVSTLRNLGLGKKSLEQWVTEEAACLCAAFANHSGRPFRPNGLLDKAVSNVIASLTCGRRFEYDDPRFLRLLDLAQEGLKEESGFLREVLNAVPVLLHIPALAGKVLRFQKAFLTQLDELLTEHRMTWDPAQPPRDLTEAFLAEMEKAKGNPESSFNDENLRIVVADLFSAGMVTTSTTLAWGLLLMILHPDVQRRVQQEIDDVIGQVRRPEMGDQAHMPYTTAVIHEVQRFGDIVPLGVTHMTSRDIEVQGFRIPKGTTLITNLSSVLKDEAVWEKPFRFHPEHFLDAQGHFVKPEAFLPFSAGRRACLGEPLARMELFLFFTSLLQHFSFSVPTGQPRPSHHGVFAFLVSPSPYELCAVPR
Chain of Cytochrome P450 3A4 (Homo sapiens) (P08684 whole entry, looked up): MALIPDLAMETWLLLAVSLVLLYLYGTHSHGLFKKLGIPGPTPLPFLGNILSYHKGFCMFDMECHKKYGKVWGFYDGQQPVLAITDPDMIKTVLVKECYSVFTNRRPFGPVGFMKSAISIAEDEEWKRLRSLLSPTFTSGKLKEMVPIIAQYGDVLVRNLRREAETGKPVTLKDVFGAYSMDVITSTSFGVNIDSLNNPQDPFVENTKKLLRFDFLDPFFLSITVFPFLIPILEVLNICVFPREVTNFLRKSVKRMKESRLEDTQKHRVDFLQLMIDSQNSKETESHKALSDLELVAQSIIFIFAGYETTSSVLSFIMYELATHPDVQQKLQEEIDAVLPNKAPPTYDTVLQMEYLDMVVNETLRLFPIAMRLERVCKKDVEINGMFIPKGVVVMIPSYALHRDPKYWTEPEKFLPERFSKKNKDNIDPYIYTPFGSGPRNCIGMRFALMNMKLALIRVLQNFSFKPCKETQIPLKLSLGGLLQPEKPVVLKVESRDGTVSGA
Chain of Cytochrome P450 2C19 (Homo sapiens) (P33261 whole entry, looked up): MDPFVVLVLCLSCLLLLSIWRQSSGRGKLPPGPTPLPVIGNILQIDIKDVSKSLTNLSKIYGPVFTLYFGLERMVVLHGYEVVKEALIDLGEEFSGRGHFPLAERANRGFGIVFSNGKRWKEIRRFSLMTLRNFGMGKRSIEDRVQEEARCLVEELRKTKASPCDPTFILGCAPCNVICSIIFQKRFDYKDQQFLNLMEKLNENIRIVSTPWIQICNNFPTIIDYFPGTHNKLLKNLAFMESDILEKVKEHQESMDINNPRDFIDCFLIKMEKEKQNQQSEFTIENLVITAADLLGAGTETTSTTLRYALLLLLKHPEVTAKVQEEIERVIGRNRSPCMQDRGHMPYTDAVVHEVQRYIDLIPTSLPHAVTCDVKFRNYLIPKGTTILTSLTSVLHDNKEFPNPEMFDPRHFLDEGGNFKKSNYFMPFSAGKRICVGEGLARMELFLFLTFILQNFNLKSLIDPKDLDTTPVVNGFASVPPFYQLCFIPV

COC(=O)[C@@H]1C[C@H]2CC[C@H](O)C[C@H]2N1Cc1c(F)cccc1Cl
Potency [1]: 15.8 µM (active) | Potency [2]: inactive

C#CCCCO/N=C1/C[C@@H](O)[C@@H](O)[C@@H]2[C@@H]3C(=O)N([C@@H](C)c4ccccc4)C(=O)[C@H]3CC[C@@H]12
Potency [1]: 3.98 µM (active) | activity change, positive = activation [2]: -86% [at 11.4 µM]

C[C@H]1CC[C@H]2C(=O)N[C@H](Cc3ccccc3)C(=O)N2[C@@H]1c1ccccc1
Potency [1]: 2.51 µM (active) | activity change, positive = activation [2]: -99.1% [at 11.4 µM]

C/C(CCN1CCCCc2nc(C)c(C)cc21)=N\O[C@@H](C)CN1CCCc2nc(C)c(C)cc21
Potency [1]: 3.16 µM (active) | activity change, positive = activation [2]: -61.2% [at 11.4 µM]

Cn1c(-c2nc(-c3ccccc3)cs2)nc2ccccc21
Potency [1]: 10 µM (active) | Potency [2]: inactive

CCC1=C(OC(=O)N(CC)CC)N2C(=O)OC(=NCc3ccccc3)[C@]2(C)[C@H]2C1=CC[C@H]1C(=O)N(CC(=O)OC)C(=O)[C@H]12
Potency [1]: 5.01 µM (active) | Potency [2]: inactive

CCC1=C2CC[C@H]3C(=O)N(C)C(=O)[C@H]3[C@H]2[C@@]2(Cc3ccccc3)C(=NCC3CC3)OC(=O)N2C1=O
Potency [1]: 5.01 µM (active) | Potency [2]: inactive

Cc1ccc(S(=O)(=O)N[C@H]2COC(=O)C/C=C\[C@H](C)[C@@H](NS(=O)(=O)c3ccc(C)cc3)COC(=O)C/C=C\[C@@H]2C)cc1
Potency [1]: 3.98 µM (active) | activity change, positive = activation [2]: -90.7% [at 11.4 µM]

CC(=O)N1C2(C=CC1(C)C(=O)NCCN1CCOCC1)CCCCC2 (stereo unspecified)
Potency [1]: 10 µM (active) | Potency [2]: inactive

COc1ccc(O[C@H]2C=C[C@@H](c3ccccc3)O[C@H]2COC(=O)CC/C(C)=N\O[C@@H](C)CN2CCCCc3nc(C)c(C)cc32)cc1
Potency [1]: 3.98 µM (active) | activity change, positive = activation [2]: -114% [at 11.4 µM]

COC(=O)C/C=C\[C@@H](C)[C@@H](/C=N\O[C@@H](C)c1cn([C@H](CO)Cc2ccccc2)nn1)NS(=O)(=O)c1ccc(C)cc1
Potency [1]: 3.98 µM (active) and 2 µM (active) | activity change, positive = activation [2]: -101% [at 11.4 µM] and -92.7% [at 11.4 µM]

CCC1=C(OC(=O)N(CC)CC)N2C(=O)OC(=NCCc3c[nH]c4ccccc34)[C@]2(Cc2ccccc2)[C@H]2C1=CC[C@H]1C(=O)N(C)C(=O)[C@H]12
Potency [1]: 1.26 µM (active) | Potency [2]: inactive

C/C(=C\[C@@H](NP(=O)(c1ccccc1)c1ccccc1)c1ccccc1)CO[Si](c1ccccc1)(c1ccccc1)C(C)(C)C
Potency [1]: 2 µM (active) | Potency [2]: inactive

COc1ccc(O[C@H]2C=C[C@@H](c3ccccc3)O[C@H]2COC(=O)CC/C(C)=N\O[C@@H](C)c2cn([C@H]3COC[C@H]3O)nn2)cc1
Potency [1]: 3.98 µM (active) | activity change, positive = activation [2]: -77.3% [at 11.4 µM]

COc1c(O)c(O)cc2c1oc1c3cc(C)ccc3oc(=O)c21
Potency [1]: 25.1 µM (active) | Potency [2]: inactive

COC(=O)c1ccc(C(NC(=O)OCc2ccccc2)/C(F)=C/[C@@H](C)C(=O)NCc2ccc(OC)c(OC)c2)cc1 (stereo partly specified)
Potency [1]: 5.01 µM (active) | Potency [2]: inactive

CCC1=C(OC(=O)N(CC)CC)N2C(=O)OC(=NCC3CC3)[C@]2(C)[C@H]2C1=CC[C@H]1C(=O)N(CC)C(=O)[C@H]12
Potency [1]: 3.98 µM (active) | Potency [2]: inactive

CN1C[C@@H]2C(c3ccc(Cl)nc3)C3(c4ccccc4)CC2(C3)[C@H]1c1ccccc1 (stereo partly specified)
Potency [1]: 12.6 µM (active) | Potency [2]: inactive

CCC1=C(OC(=O)N(CC)CC)N2C(=O)OC(=NCC3CC3)[C@]2(C)[C@H]2C1=CC[C@H]1C(=O)N(CC(=O)OC)C(=O)[C@H]12
Potency [1]: 7.94 µM (active) | Potency [2]: inactive

CC(C)c1ccccc1S(=O)(=O)c1cc(N)c2ncccc2c1[N+](=O)[O-]
Potency [1]: 1 µM (active) | Potency [2]: inactive

COC(=O)[C@@H]1C[C@@]2(O)[C@@H](O)[C@@H](O)[C@@H](O)C[C@H]2N1CC(c1ccccc1)c1ccccc1
Potency [1]: 3.16 µM (active) | Potency [2]: inactive

CO[C@H]1COC(=O)[C@H](C)NC(=O)C/C=C\[C@@H](C)[C@@H](NS(=O)(=O)c2ccc(C)cc2)COC(=O)[C@H](OCc2ccccc2)/C=C\[C@@H]1C
Potency [1]: 3.16 µM (active) | activity change, positive = activation [2]: -79.4% [at 11.4 µM]

CC(=O)OC[C@@H]1O[C@@H](O/N=C2/C[C@@H](O)[C@@H](O)[C@@H]3[C@@H]4C(=O)N(Cc5ccc6c(c5)OCO6)C(=O)[C@H]4CC[C@H]23)[C@H](OC(C)=O)[C@H](OC(C)=O)[C@@H]1OC(C)=O
Potency [1]: 5.01 µM (active) | activity change, positive = activation [2]: -74.2% [at 11.4 µM]

NC(N)=NCCC[C@H](NC(=O)CC1(CC(=O)N2CCN(C3c4ccccc4NC(=O)c4ccccc43)CC2)CCCC1)C(=O)NCCn1c(=O)n(-c2ccccc2)n(-c2ccccc2)c1=O (stereo partly specified)
Potency [1]: 12.6 µM (active) | Potency [2]: inactive

CC(C)=CCC/C(C)=C/CO/N=C1/C[C@@H](O)[C@@H](O)[C@@H]2[C@@H]3C(=O)N(Cc4ccc5c(c4)OCO5)C(=O)[C@H]3CC[C@H]12
Potency [1]: 1.58 µM (active) | activity change, positive = activation [2]: -115% [at 11.4 µM]

CCc1cc2c(nc1CC)CCN(CC/C(C)=N/O[C@@H](C)c1cc(-c3c(C)cc(C)cc3C)no1)C2
Potency [1]: 3.98 µM (active) | activity change, positive = activation [2]: -69% [at 11.4 µM]

COCCN=C1OC(=O)N2C(=O)C3=C4C(C[C@H]5C(=O)N(CC(=O)OC)C(=O)[C@H]5[C@H]4[C@@]12Cc1ccccc1)[C@H]1C(=O)N(CC(=O)OC)C(=O)[C@H]1[C@H]3C (stereo partly specified)
Potency [1]: 15.8 µM (active) | Potency [2]: inactive

CN1C[C@@H]2C(c3ccc(C(F)(F)F)cc3)C3(c4ccc(C#N)cc4)CC2(C3)[C@H]1c1ccccc1 (stereo partly specified)
Potency [1]: 20 µM (active) | Potency [2]: inactive

CCC1=C(OC(=O)N(CC)CC)N2C(=O)OC(=NCCOC)[C@]2(C)[C@H]2C1=CC[C@H]1C(=O)N(CC(=O)OC)C(=O)[C@H]12
Potency [1]: 10 µM (active) | Potency [2]: inactive

CNC1=C(Br)C(=O)c2ccncc2C1=O
Potency [1]: 1.26 µM (active) | Potency [2]: inactive

CN1C[C@@H]2C(c3ccc(C(F)(F)F)cc3)C3(c4cccnc4)CC2(C3)[C@H]1c1ccccc1 (stereo partly specified)
Potency [1]: 7.94 µM (active) | Potency [2]: inactive

CCCNC(=O)OC[C@@H]1O[C@H](CCO/N=C(\C)CCN2CCc3nc(CC)c(CC)cc3C2)C=C[C@@H]1Oc1ccc(OC)cc1
Potency [1]: 3.98 µM (active) | activity change, positive = activation [2]: -86.1% [at 11.4 µM]

CC1CCC2C(=O)N3C(CCC(C)[C@@H]3c3cccc(N4CCOCC4)c3)C(=O)N2C1c1cccc(N2CCOCC2)c1 (stereo partly specified)
Potency [1]: 3.98 µM (active) | activity change, positive = activation [2]: -62.4% [at 11.4 µM] | Potency [3]: inactive

COC(=O)C/C=C\[C@@H](C)[C@@H](/C=N\OC[C@@H](O)COCc1ccco1)NS(=O)(=O)c1ccc(C)cc1
Potency [1]: 3.16 µM (active) | activity change, positive = activation [2]: -107% [at 11.4 µM] | Potency [3]: inactive

CCCCC#CC1C=CC(Oc2cc(OC)c(OC)c(OC)c2)C(COC(=O)OCC)O1 (stereo unspecified)
Potency [1]: 2.51 µM (active) | activity change, positive = activation [2]: -83.6% [at 11.4 µM] | Potency [3]: inactive | Potency [4]: inactive

CO[C@H]1COC(=O)C/C=C\[C@H](C)[C@@H](NS(=O)(=O)c2ccc(C)cc2)COC(=O)C/C=C\[C@@H]1C
Potency [1]: 3.16 µM (active) | activity change, positive = activation [2]: -67.8% [at 11.4 µM] and -95.2% [at 11.4 µM] | Potency [3]: inactive

C=CCOC(=O)C(C(C)=O)C(NC(=O)OC)c1ccc(Cl)cc1 (stereo unspecified)
Potency [1]: 1.26 µM (active) | activity change, positive = activation [2]: -107% [at 11.4 µM] | Potency [3]: inactive | Potency [4]: 0.251 µM (active)

COC(=O)[C@H]1C[C@@H]2CC[C@@H](O)C[C@@H]2N1Cc1c(F)cccc1Cl
Potency [1]: 12.6 µM (active) | Potency [2]: inactive

CCC1=C2CC[C@H]3C(=O)N(CC(=O)OC)C(=O)[C@H]3[C@H]2[C@@]2(C)C(=O)N(Cc3ccccc3)C(=O)N2C1=O
Potency [1]: 15.8 µM (active) | Potency [2]: inactive

C=CC[C@@H]1C=C[C@H](O/N=C(\C)CCN2CCc3nc(-c4ccccc4)c(-c4ccccc4)cc3C2)[C@H](CO)O1
Potency [1]: 3.98 µM (active) | activity change, positive = activation [2]: -81.8% [at 11.4 µM]

C#CCCCO/N=C1/C[C@@H](O)[C@@H](O)[C@@H]2[C@H]3C(=O)N(c4ccc(F)cc4F)C(=O)[C@@H]3CC[C@H]12
Potency [1]: 3.98 µM (active) | activity change, positive = activation [2]: -60.2% [at 11.4 µM]

CO[C@H]1COC(=O)[C@@H](Cc2ccccc2)NC(=O)[C@@H](C)COC(=O)CCC[C@@H]1C
Potency [1]: 3.16 µM (active) | activity change, positive = activation [2]: -63.9% [at 11.4 µM] | Potency [3]: inactive

CCCCC#CC1C=CC(Oc2ccc(C(=O)OC)cc2)C(COC(=O)OCC)O1 (stereo unspecified)
Potency [1]: 3.98 µM (active) | activity change, positive = activation [2]: -80.8% [at 11.4 µM] | Potency [3]: inactive | Potency [4]: inactive

COC(=O)C(C(C)=O)C(NC(=O)NCc1ccccc1)c1ccccc1 (stereo unspecified)
Potency [1]: 3.98 µM (active) | activity change, positive = activation [2]: -69.4% [at 11.4 µM] | Potency [3]: inactive

O=C(/C=C\c1ccc2c(c1)OCO2)c1ccc(F)cc1
Potency [1]: 3.16 µM (active) | activity change, positive = activation [2]: -89.5% [at 11.4 µM] | Potency [3]: 2 µM (active)

C/C(CCN1CCc2nc(-c3ccccc3)c(-c3ccccc3)cc2C1)=N\OC[C@@H](O)COCc1ccco1
Potency [1]: 3.16 µM (active) | activity change, positive = activation [2]: -86.5% [at 11.4 µM]

OCC1OC(c2ccc3c(c2)OCO3)C=CC1Oc1cc(Cl)cc(Cl)c1 (stereo unspecified)
Potency [1]: 0.316 µM (active) | activity change, positive = activation [2]: -90.6% [at 11.4 µM] | Potency [3]: 3.16 µM (active)

COc1ccc(O[C@H]2C=C[C@@H](c3ccccc3)O[C@H]2COC(=O)CC/C(C)=N\O[C@@H](C)CN2CCCc3nc(C)c(C)cc32)cc1
Potency [1]: 3.16 µM (active) | activity change, positive = activation [2]: -97% [at 11.4 µM] | Potency [3]: 3.16 µM (active) | Potency [4]: 3.16 µM (active)
